{"source": "PubChem BioAssay AID1508600", "about": "(Functional Genomics Laboratory (NCATS/FGL), 2020)", "note": "In all, about 53,000 sequences went through this assay and about 3,700 (7%) were called active. This is one part of a sample in which actives are shown more often than they occur. Unmarked numbers belong to inactive results.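 Rule for the calls: active = gene knockdowns whose robust z-score for IL-1 alpha signal is at least 2 or at most -2, so actives lie on both sides; inactive = the rest.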"}
{"assay": "Components of the Cytosolic LPS Sensing Pathway: Gene Identification via Genome-wide siRNA Screen;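 note: robust z of the log signal after scaling to non-targeting control siRNA wells of the plate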", "details": "RAW264.7 macrophages, IL-1a HTRF, actives lie on both sides, screened at 100 nM (by protocol), cells primed 5 h with Pam3CSK4 first", "method_in_brief": "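RAW264.7; siRNA 100 nM final, RNAiMAX, 48h 37 degrees C; Pam3CSK4 5 h; LipidA + TransIT-TKO 24 h; IL-1a HTRF; CellTiter-Glo viability; robust z vs negative-control median.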"}
{"sequence": "GGAGAAGAUUUUCUGUAUCTT against Atp13a5", "z-score": 0.545}
{"sequence": "GGAAAAAGAGGCCAAAAAGTT against Arid4a", "z-score": -0.221}
{"sequence": "GGCUGCUAAUUGGAUUUUUTT against Ccnj", "z-score": -0.936}
{"sequence": "GGAAAUGUCUUAUGAUAACTT against Col5a1", "z-score": 0.194}
{"sequence": "CCUCCUGACUACAAGAACUTT against Utp14a", "z-score": 0.911}
{"sequence": "GCAGACAGAUCGCUUCAACTT against Dok4", "z-score": -0.882}
{"sequence": "GCAGUUGGGUUGGUAACUATT against Ash1l", "z-score": 0.101}
{"sequence": "GGCCAACUGGAGAUAGAUATT against Tamm41", "z-score": 1.19}
{"sequence": "GGACACAACUCAUUUUCAGTT against Prg3", "z-score": -1.61}
{"sequence": "GCCUUAAGUGUUCAUGUAATT against Vhl", "z-score": -0.872}
{"sequence": "CCUUCUACUAAUCAAGAGATT against Sparc", "z-score": -0.578}
{"sequence": "GCUAAUAAUGGUCAAAGCCTT against Prrt3", "z-score": -0.963}
{"sequence": "UUGUUCAAGAGCUAGAGAUTT against Atg2a", "z-score": 0.811}
{"sequence": "GCGGUCACGUGUGAUGGAUTT against Zfp653", "z-score": "3.98 (active)"}
{"sequence": "GGACAAAGCAAUCCACAUCTT against Wdr55", "z-score": -0.564}
{"sequence": "GGUUUUAGGACACCUGGUUTT against Gys1", "z-score": "2.13 (active)"}
{"sequence": "CUUAAAGGAAUCCUGGUGGTT against Fam169b", "z-score": 0.0229}
{"sequence": "GGACAUUUUCAAACAAGGCTT against Mthfs", "z-score": -1.07}
{"sequence": "GCCAUCGAUGUACUGAGCUTT against Psme2", "z-score": 0.525}
{"sequence": "CCGAUUGAAAUAUGAAUCCTT against Cuedc1", "z-score": 1.22}
{"sequence": "CGUAUUGCCUUAGUGUAUGTT against Olfr433", "z-score": "-2.7 (active)"}
{"sequence": "CGGGUUUAGGAGCAACCUUTT against Zdhhc4", "z-score": "-3.02 (active)"}
{"sequence": "GGUAAAAUUGUCCAAGGAATT against Clec2i", "z-score": -0.109}
{"sequence": "CGUAGUGUUCUGUGUUUAUTT against Mif", "z-score": 1.36}
{"sequence": "GGGAGGGUGUGCAAAAGUUTT against Arl4d", "z-score": 1.26}
{"sequence": "GGAUCUCCAGAGCAGAAAATT against Nckap5", "z-score": -1.64}
{"sequence": "GGAUUUCAGAAAGUGGCCUTT against Acad8", "z-score": -1.22}
{"sequence": "GGACCAACGUGCAGAAAUGTT against Metrn", "z-score": -0.702}
{"sequence": "CGAGGGAAUGCACUACAACTT against Chpf", "z-score": "2.16 (active)"}
{"sequence": "GCUUGAUUGUCAGUUGGAATT against Tcp11", "z-score": -0.364}
{"sequence": "GGAGUGGCCAUUAAAUUUATT against Slc17a8", "z-score": "2.75 (active)"}
{"sequence": "GGCAGCUAUUGCUCUGGAATT against 5730596B20Rik", "z-score": -0.293}
{"sequence": "GGAGUGUUGGGAGCAGGAATT against Tnni1", "z-score": "2.71 (active)"}
{"sequence": "GGGUAAAAGGCUUUUUUGUTT against St8sia6", "z-score": -0.699}
{"sequence": "GGAGAGACGUAAGAGGCGATT against Zrsr2", "z-score": 0.0858}
{"sequence": "CCUCCAGGAUUAUCGUGAUTT against Dnajc6", "z-score": -1.22}
{"sequence": "CCUCGAGUUCGGAAACAGATT against Chd8", "z-score": -1.06}
{"sequence": "CGGCCUACAACUACCCAACTT against Tekt3", "z-score": 1.02}
{"sequence": "CCUAGGAUAGAGAUUGUUGTT against Ndufaf3", "z-score": 0.135}
{"sequence": "GGACCUCAGCGAAGACAAUTT against Cd300e", "z-score": 0.114}
{"sequence": "GGGCCUCCUGUAAACAUCCTT against D630039A03Rik", "z-score": 0.884}
{"sequence": "GGUGACUAACGAGAUCAUUTT against Slc19a1", "z-score": 0.913}
{"sequence": "GGAUCAUCACUACUACAAUTT against 4932415M13Rik", "z-score": "2.37 (active)"}
{"sequence": "GGACUACCAGUUUUACAUCTT against Ssr1", "z-score": 1.25}
{"sequence": "GGAUCCUGCAUCUUAUAGUTT against Tcstv3", "z-score": 0.468}
{"sequence": "GCCUUAGGCCUUUGUUUCCTT against Tpgs2", "z-score": 0.124}
{"sequence": "CCUUAAAAGUAACCACUGUTT against Slc6a6", "z-score": "2.38 (active)"}
{"sequence": "GGCUGUGGUAUUUUUGGUUTT against Vopp1", "z-score": "2.15 (active)"}
{"sequence": "GGUGAUGGAAAUAAACUACTT against Dhrs7b", "z-score": 1.44}
{"sequence": "GGGCUUUCUCCAAUCGUAATT against Gm4876", "z-score": 0.603}
{"sequence": "GGAGGGCAUCCUCUUCAAATT against Drc3", "z-score": 0.312}
{"sequence": "CCCUCUAUCCUUAAACCAUTT against Erg28", "z-score": -0.549}
{"sequence": "GGGAAGAGAAUGAGAUAAATT against F7", "z-score": "3.22 (active)"}
{"sequence": "GGUCAGAUUAUGCUUUAGATT against Mrgpre", "z-score": -0.783}
{"sequence": "GGAAAAAGAGUCCUUCAUGTT against Minar2", "z-score": 1.19}
{"sequence": "GCCACUACUACAUCAAUGUTT against Mall", "z-score": 1.24}
{"sequence": "GGAAGACCCUAAUCUAGUCTT against Cox5b", "z-score": "2.1 (active)"}
{"sequence": "CCCAACACAAUAUUUGCCATT against Nfyc", "z-score": 0.019}
{"sequence": "GGAAGUCUGCCUGUUCUUGTT against Galnt10", "z-score": 0.744}
{"sequence": "GCUAGAGCUCACCAAAUAATT against Fam83a", "z-score": 0.759}
{"sequence": "GGAAAUCGAGGUUACAAGUTT against Isy1", "z-score": "-2.64 (active)"}
{"sequence": "GGCAAUUUGGAUACCAGGATT against Zfp24", "z-score": -0.563}
{"sequence": "CCAAAGGUAUGCAGUAUGATT against Cdh4", "z-score": 0.131}
{"sequence": "GGUAUCUGUGUGACUUCACTT against Pgpep1", "z-score": "3.63 (active)"}
{"sequence": "GGCAGUCUACUUUACACGGTT against Prdm1", "z-score": 0.294}
{"sequence": "GCUAGAGUAGCUUUGGGCATT against Glra3", "z-score": 1.37}
{"sequence": "GGGAGCAACUGUGUCAAAUTT against Tspan10", "z-score": 1.06}
{"sequence": "GGAAACAGAGCAAGGAAAATT against Gas7", "z-score": 0.613}
{"sequence": "GGUGGUCCAGAAUUUUGCATT against Cotl1", "z-score": 0.386}
{"sequence": "GCUGGUAUGACCAAGAGAATT against Mutyh", "z-score": 0.679}
{"sequence": "GGAUAUUAACUAUGGGUUUTT against Tlr2", "z-score": 0.605}
{"sequence": "GGACAGAGUUUUCAUUUUGTT against Rptn", "z-score": -1.51}
{"sequence": "CGUAUUAACGACAUAAGAGTT against Nckap1", "z-score": -0.169}
{"sequence": "GAAAAAUAAUGGAGUUUGGTT against Gtf2h5", "z-score": 0.513}
{"sequence": "CCUCCAGAGUAUUGUCUAGTT against Ppfia3", "z-score": 1.26}
{"sequence": "GCGAGUGACACAUCUUCUCTT against Klhl7", "z-score": 0.467}
{"sequence": "GGCUACAACCAAAUCUUCATT against Papln", "z-score": 0.873}
{"sequence": "GCCAAACGAACAACAAAACTT against Chrm3", "z-score": -0.166}
{"sequence": "GGCAAUCAGCAUACCAACUTT against Thbs2", "z-score": -1.87}
{"sequence": "GGCAGAACCCUUUGAUGACTT against Fos", "z-score": -0.0931}
{"sequence": "GGCAAGGAGGAUGACAAAATT against Rnf113a2", "z-score": 0.416}
{"sequence": "GGACUUCACAAUCUCUUUCTT against Hck", "z-score": -0.11}
{"sequence": "GCAAGAUACUGACCACUAGTT against Krt25", "z-score": 0.14}
{"sequence": "GGGAAAUGGAGGAUAAUUATT against Zmat1", "z-score": -0.172}
{"sequence": "GGCUCACGAGGAACUAAAUTT against Ift52", "z-score": 0.115}
{"sequence": "GGGUAGAAUGUGUGUGUCUTT against Abhd15", "z-score": "-2.52 (active)"}
{"sequence": "GCGAACAACCACGUUUUUCTT against Ddx18", "z-score": 0.388}
{"sequence": "GGUCAUACUCUAAUCGGACTT against Ctss", "z-score": 0.672}
{"sequence": "GCUGAAUGAUAUGGAACCUTT against Vapa", "z-score": -1.76}
{"sequence": "GGCCUGUCCAAAGAAGUGATT against E2f3", "z-score": "2.2 (active)"}
{"sequence": "GGACUUUUACCAGUUCUCCTT against Ece2", "z-score": "-2.43 (active)"}
{"sequence": "GGACCAUUCUGAAGAGCAGTT against Il5ra", "z-score": 0.867}
{"sequence": "GGGACAGCUUUUGUGACUCTT against Raver1", "z-score": "-2.16 (active)"}
{"sequence": "GGAGUACGAGCAAAUGGUGTT against Nfkbia", "z-score": 0.5}
{"sequence": "GGAUAAAGUUUAAGGAUGGTT against Vmn1r40", "z-score": -0.43}
{"sequence": "GGCUGUCGUCAUUGAAGGATT against Ankrd27", "z-score": -0.771}
{"sequence": "GGAAUCUUUAUCCACAUUCTT against Chst15", "z-score": 0.943}
{"sequence": "GGGUUCAAGAGAUGAUAUUTT against Usp11", "z-score": 0.245}
{"sequence": "GGGUGCAUUUGAGAAGAUCTT against Casd1", "z-score": "4.11 (active)"}
{"sequence": "CCUCAUUGAGUUUUGAAGATT against Dtd2", "z-score": -0.329}
{"sequence": "GCCGCUUAUAUGUAUCGCUTT against Adipoq", "z-score": "2.54 (active)"}
{"sequence": "GGACAAAAGGCAAUCUACATT against Mettl18", "z-score": "2.8 (active)"}
{"sequence": "GGAAGGAGAAAGAGUAUGATT against Mnt", "z-score": 0.525}
{"sequence": "GGAACUUCUACAGUCCUCCTT against Parp16", "z-score": 0.193}
{"sequence": "CCUUAAGGAACUAGGAUUCTT against Lgr5", "z-score": 1.05}
{"sequence": "GGUCAGAGUGCCUCUUGAATT against Slc7a5", "z-score": -0.8}
{"sequence": "GGUCGAUGCAAAGAUGCUGTT against Smoc1", "z-score": 0.811}
{"sequence": "GGUUUGAAUGUCACCGGCATT against Defb29", "z-score": -1.22}
